# Measured values from PubChem BioAssay (EPA / NIEHS).
# Several values for one entry are separate records, joined by “and”; a condition that tells them apart may be missing. Equal entries are not always repeated. Inconclusive results are not listed. A structure can be active in one record and inactive in another. Activity calls are given as the source filed them. The calls were made as follows, unless noted: active = hit-call score of the fitted dose curve at least 0.9, where 1 is the maximum; inconclusive = response in the unintended direction; inactive = score below 0.9.
# Tests used:
# [1] = test system: Thyroperoxidase (TPO), gene 54314; assay: CCTE_Simmons_AUR_rTPO: CCTE's Amplex UltraRed Assay for Thyroperoxidase (TPO) Inhibition, Simmons Lab (AID 2283662);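 as to AC50: potency for loss of signal meaning inhibition of peroxidase activity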
# Method in brief: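 Rat thyroid microsomes (5 ug protein) with 25 uM Amplex UltraRed and 300 uM H2O2 in 200 mM phosphate buffer, 30 min at 37C in dark; fluorescence 544/590 nm. Eight concentrations, 5 nM–87.5 uM final, 0.5% DMSO, triplicate biological replicates.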
# [2] = CCTE_Simmons_CellTiterGLO_HEK293T: Viability Assessment in CCTE's Assays for Thyroperoxidase (TPO) Inhibition, Simmons Lab (AID 2283665);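 as to AC50: cells exposed to compound for 24 h before readout; actives reduce ATP signal below DMSO vehicle meaning cytotoxicity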
# Method in brief: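 HEK293T, 10 000 cells/well, DMEM + 1% FBS; 8-pt titration 5 nM–87.5 uM [final], 0.5% DMSO; 24 hr, 37C, 5% CO2; CellTiter-Glo luminescence; n=3 biological replicates.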
# [3] = Tanguay_ZF_120hpf_TR_legacy: (Legacy) Oregon State University Tanguay Lab 120 Hour Post-fertilization zebrafish Assay for Touch Response (AID 2283667)
# Method in brief: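 Tropical 5D wild-type zebrafish embryos statically exposed to 120 hpf at 28°C, sealed and dark-covered, 0.64% DMSO final; touch response scored as present/absent by brightfield microscopy at 120 hpf. Trimethyltin chloride 5 uM positive control; dead embryos not scored.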
# [4] = read-out: Cytochrome P450 (CYP24A1_1), CYP24A1 (gene 1591); assay: LTEA_HepaRG_CYP24A1_1: Life Technologies and Expression Analysis (LTEA) Assay for Cytochrome P450 (CYP24A1_1) using HepaRG (AID 2283671; active = hit-call score of the fitted dose curve at least 0.9, where 1 is the maximum; inactive = score below 0.9); conditions: mRNA level, 48 h; actives raise or lower the signal
# Method in brief: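 Differentiated human HepaRG cells in serum-free induction medium, exposed 48 h in duplicate to eight half-log concentrations from 100 uM top, 0.5% DMSO. Transcript measured by TaqMan qRT-PCR, normalised to ACTB, GAPDH, POLR2A; bidirectional fitting versus DMSO.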
# [5] = CCTE_Padilla_ZF_144hpf_TERATOSCORE: (Legacy) CCTE's 144 Hour Post-fertilization zebrafish Assay Teratoscore, Padilla Lab (AID 2283679; active = hit-call score of the fitted dose curve at least 0.9, where 1 is the maximum; inactive = score below 0.9;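 as to AC50: zebrafish embryos with chorions exposed by immersion from 6-8 hpf to 5 dpf with daily renewal; teratogenicity score from eye scoring of death hatching and malformations at 144 hpf; higher score means more developmental defects relative to DMSO baseline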)
# Method in brief: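 Larvae scored by eye at 144 hpf for death, hatching and malformations after a day in clean Hanks'. Before that, daily-renewed exposure at 80 uM (0.4% DMSO, 26C) from roughly 6-8 hpf through 5 dpf, 4 embryos per chemical.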
# [6] = STM_H9_OrnithineISnorm_perc: Stemina devTOX quickPredict H9 human embryonic stem cell (hESC)-based Assay for Ornithine (ORN) Metabolite Biomarker, Normalized (AID 2283712; active = hit-call score of the fitted dose curve at least 0.9, where 1 is the maximum; inactive = score below 0.9;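 also: ornithine released into spent medium during last day measured by mass spectrometry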)
# Method in brief: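 H9 human embryonic stem cells kept pluripotent receive test chemical over 72 h, refreshed daily by media exchange. Media from the closing 24 h is deproteinized and analysed by UPLC-HRMS on an amide column; ornithine signal is scaled to labelled standard and vehicle.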
# [7] = STM_H9_CystineISnorm_perc: Stemina devTOX quickPredict H9 human embryonic stem cell (hESC)-based Assay for Cystine (CYSS) Metabolite Biomarker, Normalized (AID 2283713; active = hit-call score of the fitted dose curve at least 0.9, where 1 is the maximum; inactive = score below 0.9)
# Method in brief: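 H9 hESC, pluripotent; compound 72h, re-dosed q24h with medium change. Last-24h medium → 40% acetonitrile deproteinization → UPLC-HRMS. CYSS area / C13-CYSS standard, then % of 0.1% DMSO median.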
# [8] = STM_H9_OrnCyssISnorm_ratio: Stemina devTOX quickPredict H9 human embryonic stem cell (hESC)-based Assay for Ornithine (ORN):Cystine (CYSS) Ratio (AID 2283714)
# Method in brief: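 Undifferentiated H9 hESCs exposed 72 h, media and compound replaced every 24 h; final 24-h conditioned media deproteinized and analysed by UPLC-HRMS against C13 spike-ins. Value is the internal-standard-normalized ORN/CYSS ratio versus 0.1% DMSO.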
# [9] = Tanguay_ZF_120hpf_ActivityScore_legacy: (Legacy) Oregon State University Tanguay Lab 120 Hour Post-fertilization zebrafish Assay Score for Activity (AID 2283742);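 as to AC50: dechorionated Tropical 5D wild-type zebrafish embryos held singly per well; static exposure from 6 hpf until 120 hpf at 28 °C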
# Method in brief: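 Dechorionated Tropical 5D embryos, one per well from 6 hpf, statically exposed to 120 hpf at 28 °C in 0.64% DMSO. Mortality and malformations scored binary by brightfield microscopy; activity score combines 18 endpoints, fitted positively versus DMSO.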
# [10] = ArunA_CellTiter_hNC: Viability Assessment in the ArunA Biomedical's Oris Neural Crest (hNC) Cell Migration Assay (AID 2283752)
# Method in brief: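 Cell titer was measured with the CellTiter Aqueous One reagent after 72 h of chemical dosing. Cells were H9-derived embryonic neural crest stem cells seeded on Matrigel, 60,000 per well, and given 16 h at 37C beforehand.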
# [11] = ArunA_CellTiter_hNP: Viability Assessment in the ArunA Biomedical's Oris Neural Crest (hNC) Cell Migration Assay (AID 2283753)
# Method in brief: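 H9-derived hNP1 neuroprogenitors, 60,000/well on Matrigel, cultured 16 h, then 72 h chemical exposure in test medium. Cell titer via CellTiter Aqueous One; positive-direction fit vs DMSO.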
# [12] = ArunA_Migration_hNP: ArunA Biomedical's Oris Neuroprogenitor (hNP) Cell Migration Assay (AID 2283754)
# Method in brief: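 Human H9-derived hNP1 neuroprogenitors on Matrigel with LIF/bFGF, plated around seeding stoppers for 16 h at 37C; stoppers removed at start of 72 h chemical exposure. Calcein-AM staining, fluorescence 494/517 nm in detection zone; loss-of-signal vs DMSO; cytochalasin D control.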
# [13] = ArunA_Migration_hNC: ArunA Biomedical's Oris Neural Crest (hNC) Cell Migration Assay (AID 2283755)
# Method in brief: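 Human H9-derived neural crest stem cells, 60,000/well on Matrigel, 16 h at 37C, then 72 h chemical exposure after seeding-stopper removal. Migration into detection zone read as calcein-AM fluorescence (ex494/em517), relative to DMSO.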
# [14] = ArunA_NOG_NucleusCount: ArunA Biomedical's Neurite Outgrowth (NOG) Assay for Nucleus Count (AID 2283756)
# Method in brief: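 Human H9-derived differentiated neurons were exposed for 48 h right after seeding. Hoechst-stained nuclei gated by size and intensity were counted by automated high-content imaging as viable neurons. Loss of signal vs DMSO.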
# [15] = ArunA_NOG_NeuriteLength: ArunA Biomedical's Neurite Outgrowth (NOG) Assay for Neurite Length (AID 2283757)
# Method in brief: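 Differentiated human H9-derived neurons were exposed for 48 h from seeding, then stained with Hoechst and βIII-tubulin. Automated high-content imaging gave total neurite length per valid neuron, counting processes >10 um. Loss of signal was scored versus DMSO.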
# [16] = ArunA_NOG_NeuritesPerNeuron: ArunA Biomedical's Neurite Outgrowth (NOG) Assay for Neurites Per Neuron (AID 2283758)
# Method in brief: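 Differentiated human H9-derived neurons exposed to chemicals for 48 h from seeding, then stained with Hoechst and βIII-tubulin/DyLight 488. Automated imaging counted neurites (processes >10 um) per valid neuron; loss of signal versus DMSO scored.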
# [17] = ArunA_NOG_BranchPointsPerNeurite: ArunA Biomedical's Neurite Outgrowth (NOG) Assay for Branch Points Per Neurite (AID 2283759)
# Method in brief: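 Automated image analysis traced neurites (processes >10 um) from valid cell bodies after Hoechst and βIII-tubulin staining. hNN cells from H9 embryonic stem cells, 48 h exposure. Fitted bidirectionally against DMSO.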
# [18] = molecular target: Luciferin 4-monooxygenase (Photinus pyralis) (UniProt P08659); assay: CCTE_Simmons_QuantiLum_inhib_2: CCTE's Firefly Luciferase Inhibition Assay, Simmons Lab (AID 2283767);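 as to AC50: potency for inhibitors that lower luciferase luminescence relative to DMSO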
# Method in brief: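 Luminescence loss relative to DMSO vehicle defines inhibition; detection reagent containing 150 uM D-luciferin and 147 uM dATP (final, pH 7.8) is injected immediately before each read. Enzyme is preincubated with an 8-point titration (5 nM–87.5 uM final) for 30 min at 37C.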
# [19] = CEETOX_H295R_MTT_cell_viability: Viability Assessment in the CeeTox HT-H295R MTT Assay (AID 2283718; active = hit-call score of the fitted dose curve at least 0.9, where 1 is the maximum; inactive = score below 0.9;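 as to AC50: curve fitted both ways so AC50 may mark viability loss or gain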)
# Method in brief: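 Human H295R adrenal cells, prestimulated 48 h with 10 uM forskolin, were exposed 48 h to chemicals in 0.1% DMSO. Viability was measured in the same wells by MTT (0.5 mg/ml, 4 h, 37 C), absorbance 570/650 nm, as percent of controls.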
# Luciferin 4-monooxygenase (Photinus pyralis), sequence (P08659 whole entry, looked up): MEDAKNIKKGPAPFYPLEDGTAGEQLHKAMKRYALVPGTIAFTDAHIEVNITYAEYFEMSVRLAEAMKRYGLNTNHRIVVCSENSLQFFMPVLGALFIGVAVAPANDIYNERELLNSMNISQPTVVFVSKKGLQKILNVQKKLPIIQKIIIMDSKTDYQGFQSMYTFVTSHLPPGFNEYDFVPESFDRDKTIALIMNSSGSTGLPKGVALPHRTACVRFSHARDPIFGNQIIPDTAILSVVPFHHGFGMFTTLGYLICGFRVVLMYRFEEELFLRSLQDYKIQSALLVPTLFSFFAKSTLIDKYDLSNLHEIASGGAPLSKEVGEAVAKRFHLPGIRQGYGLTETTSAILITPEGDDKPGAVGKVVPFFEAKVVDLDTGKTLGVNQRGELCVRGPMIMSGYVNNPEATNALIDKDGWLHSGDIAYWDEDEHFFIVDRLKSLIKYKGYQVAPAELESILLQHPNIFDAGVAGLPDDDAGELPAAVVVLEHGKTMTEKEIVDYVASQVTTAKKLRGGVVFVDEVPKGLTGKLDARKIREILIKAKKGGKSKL
smiles,measurement,setting,value
CO[C@@H]1[C@H](OC(=O)NC(=O)CCl)CC[C@]2(CO2)[C@H]1[C@@]1(C)O[C@@H]1CC=C(C)C,outcome,[1],inactive
same,outcome,[2],inactive
same,outcome,[3],inactive
same,outcome,[4],inactive
same,outcome,[5],inactive
same,AC50,[6],0.0844 µM (active)
same,AC50,[7],0.039 µM (active)
same,AC50,[8],0.0656 µM (active)
same,outcome,[9],inactive
same,AC50,[10],1.63 nM (active) and 120 nM (active)
same,AC50,[11],0.00608 µM (active)
same,outcome,[11],inactive
same,outcome,[12],inactive
same,AC50,[13],22.8 nM (active) and 5 µM (active)
same,outcome,[14],inactive
same,outcome,[15],inactive
same,outcome,[16],inactive
same,outcome,[17],inactive
same,outcome,[18],inactive
Oc1ccccc1Cl,outcome,[1],inactive
same,outcome,[2],inactive
same,outcome,[9],inactive
same,outcome,[18],inactive
CCC(C)c1ccc(O)cc1 (stereo unspecified),AC50,[1],2.88 µM (active)
same,AC50,[2],43.8 µM (active)
same,outcome,[3],inactive
same,AC50,[5],60.3 µM (active)
same,outcome,[19],inactive
same,outcome,[9],inactive
same,outcome,[18],inactive
COC(=O)c1ccccc1N,outcome,[1],inactive
same,outcome,[2],inactive
same,outcome,[3],inactive
same,outcome,[5],inactive
same,outcome,[9],inactive
same,outcome,[18],inactive
Nc1ccc(N=Nc2ccccc2)cc1,AC50,[1],2.53 µM (active)
same,AC50,[2],40.2 µM (active)
same,AC50,[5],33.9 µM (active)
same,outcome,[19],inactive
same,outcome,[9],inactive
same,AC50,[18],3.16 µM (active)
CN(C)C(=O)Nc1ccc(Cl)cc1,AC50,[1],21.7 µM (active)
same,outcome,[2],inactive
same,outcome,[4],inactive
same,outcome,[6],inactive
same,outcome,[7],inactive
same,outcome,[8],inactive
same,outcome,[9],inactive
same,outcome,[18],inactive
Cc1cc(N=Nc2ccccc2C)ccc1N,AC50,[1],9.17 µM (active)
same,AC50,[2],18.9 µM (active)
same,AC50,[3],29.8 µM (active)
same,AC50,[5],7.92 µM (active)
same,outcome,[19],inactive
same,AC50,[9],33.3 µM (active)
same,AC50,[18],3.76 µM (active)
Cc1cccc(N)c1N,AC50,[1],2.35 µM (active)
same,AC50,[2],4.54 µM (active)
same,outcome,[3],inactive
same,AC50,[5],57 µM (active)
same,AC50,[6],76.4 µM (active)
same,AC50,[7],79 µM (active)
same,AC50,[8],74.5 µM (active)
same,AC50,[19],1.07 µM (active)
same,AC50,[9],44.5 µM (active)
same,AC50,[18],35.7 µM (active)
Cc1ccc(N=C=O)cc1N=C=O,AC50,[1],16.9 µM (active)
same,outcome,[2],inactive
same,outcome,[3],inactive
same,outcome,[19],inactive
same,outcome,[9],inactive
same,AC50,[18],22.6 µM (active)
COC(=O)Nc1nc2ccccc2[nH]1,AC50,[1],24.5 µM (active)
same,AC50,[2],1.41 µM (active)
same,AC50,[5],2.61 µM (active)
same,outcome,[6],inactive
same,AC50,[7],10 µM (active)
same,AC50,[8],6.5 µM (active)
same,outcome,[9],inactive
same,outcome,[18],inactive
